# From the supplement of paper PMC3334620
# Over roughly 33,000 sequences, “E-score (-0.5 to 0.5)” has its median near -0.012; the highest 2% begin near 0.27. Only a selection was taken, and the highest values are over-represented in it overall.
# Biological target: T1, Vhr1 (UniProt P40522)
# T1 sequence: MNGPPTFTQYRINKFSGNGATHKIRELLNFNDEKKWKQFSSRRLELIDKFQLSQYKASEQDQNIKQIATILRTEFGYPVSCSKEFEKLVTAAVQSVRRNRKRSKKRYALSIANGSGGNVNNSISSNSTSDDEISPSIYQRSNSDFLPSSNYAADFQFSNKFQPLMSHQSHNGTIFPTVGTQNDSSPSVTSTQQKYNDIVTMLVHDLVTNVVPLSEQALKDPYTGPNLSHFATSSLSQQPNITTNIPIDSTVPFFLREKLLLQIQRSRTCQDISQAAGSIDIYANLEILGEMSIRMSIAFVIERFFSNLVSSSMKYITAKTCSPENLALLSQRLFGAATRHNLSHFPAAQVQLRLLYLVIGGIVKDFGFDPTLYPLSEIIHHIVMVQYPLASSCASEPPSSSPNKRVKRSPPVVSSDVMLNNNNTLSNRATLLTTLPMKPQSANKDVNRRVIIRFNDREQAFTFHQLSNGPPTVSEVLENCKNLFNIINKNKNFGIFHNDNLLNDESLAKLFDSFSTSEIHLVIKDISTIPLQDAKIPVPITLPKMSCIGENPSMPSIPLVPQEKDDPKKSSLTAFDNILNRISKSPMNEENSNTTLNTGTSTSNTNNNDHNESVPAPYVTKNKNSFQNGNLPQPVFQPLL
# Experiment: PBM E-score (8-mer binding enrichment) (E-score (-0.5 to 0.5)); higher = stronger / more preferred TF binding
# Details: protein concentration: 200 nM; construct: GST-full length
# Method in brief: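 Masliner-normalised scans of fluorescent anti-GST signal were the basis for scoring. That signal came from GST-tagged yeast transcription factors applied at about 100-200 nM to double-stranded universal all-10-mer Agilent arrays on fresh or once-stripped slides. Each ungapped eight-base word, pooled with its reverse complement, received an E-score from the Universal PBM Analysis Suite.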
row,Sequence,PBM E-score
1,CCAGAGCG,-0.145
2,GACCAGAC,-0.141
3,AATGAGTG,0.157
4,GCGGCCAC,0.0847
5,GGGATTCA,0.134
6,AGATATAT,0.131
7,ATGCATGG,0.28
8,GGGAGGAC,-0.0865
9,GGCAGTGA,0.0755
10,ACTACACA,0.327
11,AGGAACCT,-0.0548
12,CGACTCTC,0.278
13,ATGCTAAG,-0.0834
14,ACGATGCC,-0.257
15,GCGAGTAA,0.2
16,CAAGTCAA,-0.0643
17,GCACTACC,-0.0106
18,GCGCCAAC,-0.0311
19,AAGAGGGT,-0.255
20,ACGAGTAG,0.0242
21,CATGATCC,0.213
22,AGGATTCC,0.0112
23,GAGCCAAC,-0.0688
24,CCGGACTA,0.108
25,TAATCAAA,0.101

row,Sequence,PBM E-score
1,ATATAGAA,0.11
2,CCCATGAC,0.332
3,AGTAGTTC,0.108
4,CAATCTAA,-0.13
5,GCGTCAGC,-0.256
6,CATGTTGC,0.0935
7,ATGATTAC,0.391
8,ACGATAAT,0.0207
9,ATACATAA,0.135
10,CTGAGATA,-0.128
11,GGCTCTAA,-0.0817
12,AAGTCGTA,-0.0973
13,CTAGTCAC,0.34
14,GACTCCTC,0.4
15,CCCGACCC,0.123
16,TAGCGCAA,-0.0984
17,CCTGACGA,0.0859
18,TTGGTAAA,-0.12
19,CGGTCGAC,0.0782
20,AGGTGACT,0.425
21,GACTCATC,0.452
22,CATCATAC,0.216
23,CGGCTCGC,0.0809
24,GGGCTTGA,-0.125
25,GAGAGTCC,-0.0872

row,Sequence,PBM E-score
1,CACCGCCC,0.293
2,ACCTCCTG,-0.139
3,CACGACTA,0.209
4,ACCATGTC,0.144
5,ATGGTAGG,0.104
6,GGACTCCA,0.13
7,ATCTCCAT,0.0116
8,CCGCAGTA,0.0424
9,TGAATCCA,0.185
10,CGAGTCTA,-0.0817
11,GTGAATAA,0.16
12,ACTGTAGA,0.0811
13,AGTACACA,0.284
14,CCGGAGGC,-0.141
15,GGAGGGGA,0.219
16,GCAGTCAA,0.0401
17,GCCCCCCA,-0.244
18,GTGTATCA,0.275
19,ATACTGAG,0.302
20,ACAAATCG,0.0133
21,TAGAGTCA,0.355
22,GGCAGTCA,0.345
23,CAAGACTG,-0.0294
24,GCAGATTA,0.0608
25,CGTCACCC,-0.047

row,Sequence,PBM E-score
1,CGAGCAGA,0.0217
2,ACTGCGAG,0.0985
3,ATAATACA,0.277
4,GAAAGTTC,-0.349
5,CGAGTCAG,0.429
6,ATTCTTAC,-0.00122
7,ACCATGAT,0.219
8,GATACATC,0.224
9,CGTCACTC,-0.0595
10,AGTAATCG,0.141
11,ATCACAAC,0.00509
12,ATCGGTGA,0.181
13,CAATCAGA,-0.0178
14,CAACCTTC,-0.171
15,GACCCAGA,0.0388
16,AGACATAT,0.16
17,GCGTGTGA,0.104
18,GTCGCGAA,0.0553
19,ATTCATGC,0.21
20,AACAGACT,0.0598
21,AGTCACCC,0.446
22,CAGTCGTA,0.132
23,AGCTTCTA,-0.278
24,AACTATTG,0.13
25,CGTGACAA,-0.0207

row,Sequence,PBM E-score
1,GGCCCAGA,-0.26
2,ATCATGCC,0.0697
3,GGTCATCA,0.136
4,ACTCCCTC,0.0377
5,ACCTCCAT,0.0255
6,CGAGTCCG,0.286
7,CAATCATA,0.317
8,GGATTTGA,-0.0695
9,GTGTGAGA,0.0943
10,GACACAGC,0.129
11,CTACTATA,0.168
12,ACTCGCTA,0.133
13,GGCTAACA,-0.0545
14,CGGAACCG,0.0495
15,ATTACTCC,0.0722
16,CCGCCCCA,0.349
17,GCTAGTTA,0.00532
18,CTTTAGAA,-0.238
19,CATAGTCA,0.37
20,AATAGGCA,0.0547
21,ATAGCGTA,-0.0276
22,CCTCAGTC,0.0647
23,GTAGGTAA,-0.114
24,AGTAGTCA,0.401
25,AGAGTACT,0.0467

row,Sequence,PBM E-score
1,GAAGTCAC,0.269
2,CGAGTCAC,0.467
3,AATATATT,0.284
4,CGTGGGGA,0.0323
5,ACAGTCAG,0.228
6,CCCGCGGG,0.102
7,GTACCTAA,-0.0816
8,ACAATCAC,0.275
9,GTGGGTAA,0.138
10,CTACTTAA,-0.204
11,GTGACTTA,0.259
12,AATCTAGA,-0.14
13,GATGCTGA,0.0169
14,AGTCAACT,0.144
15,ACAATCGT,0.0768
16,TAGAAGGA,-0.332
17,AGTCGACC,-0.0312
18,CCCGCTAG,-0.249
19,CGTCACAA,-0.0394
20,AGACTCCT,0.186
21,TCTCCACA,-0.0495
22,CCAATTCC,-0.0792
23,CCTCACAA,0.115
24,ACGACCCT,-0.139
25,CTAAAGAG,-0.0856

row,Sequence,PBM E-score
1,AAGCTGCA,-0.00033
2,AAGTCATT,-0.0196
3,TAACCTAA,-0.187
4,CCACTCGA,0.0905
5,AAGTGCGT,-0.0339
6,ATCATGAA,0.118
7,ATTAGTCA,0.381
8,CCCCGCCC,0.258
9,ATGCCCTC,-0.0196
10,AAGTCACT,0.209
11,CGCGCGAC,0.162
12,CGAGACTC,0.309
13,TCATGCGA,0.285
14,ACTCATAG,0.264
15,AGGACTCC,0.129
16,AGGACTAA,0.054
17,ATGATTTA,0.295
18,ATGATTGA,0.344
19,GCACAGAA,-0.0823
20,CCGGACTC,0.303
21,GCGCTAAA,-0.142
22,AACAGCTC,0.0178
